From PubChem
Only a selection was taken, and hits are over-represented in it overall.
ROS inducer – ROS inducers in U2OS cancer cells, primary screen, cell-based, H2DCF-DA fluorescence. ROS induction (% of piperlongumine), % at 10 µM. 46,000 tested, 2% active. AID 624156, 2012. U2OS ROS induction; in the data active = ROS induction above about 79%, passing the limit was not always enough; inconclusive = no clear call, values can overlap the other calls;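 also: 0% = DMSO vehicle median and 100% = reference compound median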
PD-1 reverse act – activators reversing PD-1 mediated T-cell inhibition, primary screen, luminescence, primary human CD4 T cells, PD-L1 beads. activation, % (no concentration beside the values). CellTiter-Glo 96 h. 29,000 tested, under 10 active; call rule not given here;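 also: 0% = median vehicle wells and 100% = positive control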
MITF inh – inhibitors of MITF, primary screen, MITF inhibitor project, cell-based, luminescence | TRPM1 promoter luciferase, 24 h | inhibition, % (no concentration beside the values) | 37,000 tested, 0.28% active | AID 2240, 2010; in the data active = inhibition above about 85%; inconclusive = no clear call, values can overlap the other calls; inactive = below about 68%;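 also: human melanocyte line stably carrying TRPM1 promoter luciferase reporter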
YB-1 expression – inhibitors of YB-1 gene expression, primary screen, cell-based, fluorescence. 30,000 tested, 0.37% active. delta delta Cp (YB-1 minus CDIP) (concentration not given with the values). U2OS, qRT-PCR YB-1 vs CDIP delta delta Cp, 16 h; hits give high values; zero = DMSO, each unit about twofold. AID 434959, 2010;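 active = delta delta Cp rounded down to an integer at or above 3, about 3 SD of DMSO wells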;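 also: higher means less YB-1 transcript or more CDIP transcript relative to DMSO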
NOMO-1 viab – NOMO-1 AML cell viability reduction, primary screen, STK33 inhibitor project, CellTiter-Glo luminescence; 37,000 tested, 7.5% active; inhibition, % (no concentration beside the values); NOMO-1 AML viability, 72 h; in the data active = inhibition above about 80%; inconclusive = no clear call, values can overlap the other calls
Active calls of the source: *.

`C[C@@H]1CCCCO[C@H](CN(C)S(=O)(=O)c2ccc(F)cc2)[C@@H](C)CN([C@H](C)CO)C(=O)c2cc(NC(=O)Nc3ccc(C(F)(F)F)cc3)ccc2O1` gave ROS inducer 9, PD-1 reverse act -5, MITF inh 18, YB-1 expression 0.03 and NOMO-1 viab 98*.
Screening CC#CC(=O)Nc1ccc2ncnc(Nc3cccc(Br)c3)c2c1 returned ROS inducer 69, PD-1 reverse act -15, MITF inh 0, YB-1 expression -0.014 and NOMO-1 viab 96*.
For COc1ccc(S(=O)(=O)Nc2ccc3c(c2)CC(=O)N([C@H](C)CO)C[C@@H](C)[C@H](CN(C)Cc2ccc(C(F)(F)F)cc2)O3)cc1 the results were ROS inducer 14, PD-1 reverse act -2, MITF inh -23, YB-1 expression 0.52 and NOMO-1 viab inconclusive.
`c1ccc(CN2CCOCCN(Cc3ccccc3)CCOCC2)cc1` gave ROS inducer 24, PD-1 reverse act -1, MITF inh -1, YB-1 expression -0.049 and NOMO-1 viab 87*.
`C[C@@H]1CN([C@H](C)CO)C(=O)c2cccc(NC(=O)Nc3ccc(C(F)(F)F)cc3)c2O[C@H]1CN(C)C(=O)Nc1cccc2ccccc12` gave ROS inducer 20, MITF inh 28, YB-1 expression 0.38 and NOMO-1 viab 83*.
Screening CC(=O)OC1C(C)OC(OC2C(CO)OC(OC(=O)[C@]34CCC(C)(C)CC3C3=CCC5[C@@]6(C)CC[C@H](OC7OC(CO)C(OC8OC(CO)C(OC9OCC(O)C(O)C9O)C(O)C8O)C(O)C7O)[C@@](C)(CO)C6CC[C@@]5(C)[C@]3(C)CC4)C(OC3OC(C)C(O)C(O)C3O)C2O)C(O)C1O (some centres not stated) returned ROS inducer 5 and YB-1 expression 1.4.
`O=C(CSc1nc(SCC(=O)c2ccccc2)c2ccccc2n1)c1ccccc1` gave ROS inducer 33, PD-1 reverse act 1, MITF inh 5, YB-1 expression -0.041 and NOMO-1 viab 41.
For COc1cc(NC(=O)COc2ccccc2Cl)ccc1NC(=O)c1cc2ccccc2o1 the results were ROS inducer 12, PD-1 reverse act -3, MITF inh -31 and NOMO-1 viab 104*.
CCOC(=O)CSc1nc(Nc2ccccc2)c2cnc(N3CCOCC3)nc2n1 was read as ROS inducer 150*, PD-1 reverse act -3, MITF inh 4, YB-1 expression 0.02 and NOMO-1 viab 112*.
For C=C(C)[C@@H]1CC[C@]2(C(=O)O)CC[C@]3(C)[C@H](CC[C@@H]4[C@@]5(C)CC[C@H](O)C(C)(C)[C@@H]5CC[C@]43C)[C@@H]12 the results were ROS inducer 0, MITF inh 38, YB-1 expression -0.41 and NOMO-1 viab 105*.
`C=CCSc1nnc2c(n1)OC(c1ccc(-c3ccc(F)cc3)o1)N(C(C)=O)c1ccccc1-2` (configuration not stated) gave ROS inducer 118*, PD-1 reverse act 0, MITF inh -3, YB-1 expression 0.17 and NOMO-1 viab 35.
For C[C@@H]1CCCCO[C@H](CN(C)Cc2ccc(C(F)(F)F)cc2)[C@@H](C)CN([C@H](C)CO)C(=O)c2cc(NC(=O)Nc3ccc(F)cc3)ccc2O1 the results were ROS inducer 33, PD-1 reverse act 0, MITF inh 21, YB-1 expression -0.0064 and NOMO-1 viab 100*.
`C[C@@H]1CN([C@@H](C)CO)C(=O)c2cc(NC(=O)Cc3ccccc3)ccc2O[C@H]1CN(C)Cc1ccccc1` gave ROS inducer -5, PD-1 reverse act 1, MITF inh -6, YB-1 expression -0.12 and NOMO-1 viab 11.
Screening COc1ccc(CN(C)C[C@H]2OCCCC[C@@H](C)Oc3ccc(NS(=O)(=O)c4ccc(C)cc4)cc3C(=O)N([C@H](C)CO)C[C@@H]2C)cc1 returned ROS inducer 29, MITF inh 1, YB-1 expression -0.65 and NOMO-1 viab 22.
C[C@H](CO)N1C[C@H](C)[C@H](CN(C)S(=O)(=O)c2ccc(Cl)cc2)Oc2ccc(NC(=O)C3CC3)cc2CC1=O was read as ROS inducer 123*, PD-1 reverse act 1, MITF inh 17, YB-1 expression -0.22 and NOMO-1 viab inconclusive.
For COC1CC(=O)C23C(=O)NC(CC(C)C)C2C(C)C(C)=CC3/C=C(\C)CCC(O)C1O (configuration not stated) the results were ROS inducer -2, PD-1 reverse act -6, MITF inh -4, YB-1 expression 1.7 and NOMO-1 viab 89*.
Screening COc1ccc(S(=O)(=O)Nc2ccc3c(c2)C(=O)N([C@H](C)CO)C[C@H](C)[C@@H](CN(C)Cc2ccc(C(=O)O)cc2)OCCCC[C@@H](C)O3)cc1 returned ROS inducer 14, MITF inh -24, YB-1 expression -0.081 and NOMO-1 viab -7.
Cc1ccccc1-c1nc2cc(NC(=O)COc3ccc(Cl)cc3)ccc2o1 was read as MITF inh -45 and NOMO-1 viab 19.
`Cc1ccc(S(=O)(=O)N(C)C[C@@H]2OCCCC[C@@H](C)Oc3ccc(NC(=O)Nc4ccc(C(F)(F)F)cc4)cc3C(=O)N([C@H](C)CO)C[C@@H]2C)cc1` gave ROS inducer 10, PD-1 reverse act -3, MITF inh 15, YB-1 expression 0.48 and NOMO-1 viab 53.
Screening O=C(N/N=C/Cc1ccccc1)c1ccccn1 returned ROS inducer 0 and YB-1 expression -0.46.
For CCOC(=O)c1sc(NC(=S)Nc2cnccn2)c(C(=O)OCC)c1C the results were ROS inducer 51, PD-1 reverse act -6, MITF inh -23 and NOMO-1 viab 36.
C[C@@H]1CN([C@@H](C)CO)C(=O)c2cc(NC(=O)Nc3ccc(C(F)(F)F)cc3)ccc2O[C@@H]1CN(C)C(=O)Nc1ccc2c(c1)OCO2 was read as ROS inducer 50, PD-1 reverse act -4, MITF inh 44, YB-1 expression 0.13 and NOMO-1 viab 102*.
`CCCCC[C@H](CC(=O)NO)C(=O)N[C@H](C(=O)N1CCC[C@H]1CO)C(C)C` gave ROS inducer -5, MITF inh 20, YB-1 expression 0.08 and NOMO-1 viab 107*.
For COC(=O)c1c(-c2ccc(OC)c(OC)c2)csc1NC(=O)C1CC1c1ccccc1 (configuration not stated) the results were ROS inducer 15.
C[C@@H]1CN([C@@H](C)CO)C(=O)c2cccc(NC(=O)Nc3ccc(C(F)(F)F)cc3)c2O[C@@H]1CN(C)Cc1ccc(Cl)c(Cl)c1 was read as ROS inducer 25, PD-1 reverse act -3, MITF inh -5, YB-1 expression -0.3 and NOMO-1 viab inconclusive.
`CC(=O)c1cccc(NC(=O)CNS(=O)(=O)c2ccc(Cl)cc2)c1` gave ROS inducer -6, PD-1 reverse act 0, MITF inh -4 and NOMO-1 viab -4.
For Cc1ccccc1NC(=O)CSC1CC(=O)N(c2ccc(F)cc2)C1=O (configuration not stated) the results were MITF inh -10 and NOMO-1 viab -11.
`CC/C=C\C[C@@H]1C(=O)C=C[C@@H]1CCCCCCCC(=O)O` gave ROS inducer 51, PD-1 reverse act -8, MITF inh -15, YB-1 expression 1.4 and NOMO-1 viab 117*.
For COc1ccc(S(=O)(=O)Nc2ccc3c(c2)C(=O)N([C@H](C)CO)C[C@H](C)[C@@H](CN(C)Cc2ccc(Cl)c(Cl)c2)OCCCC[C@@H](C)O3)cc1 the results were ROS inducer 151*, MITF inh inconclusive, YB-1 expression -0.83 and NOMO-1 viab 125*.
`O=C(NCC[C@@H](CNC(=O)c1cccc(O)c1O)NC(=O)c1cccc(O)c1O)c1cccc(O)c1O` gave ROS inducer -7, PD-1 reverse act -5, MITF inh 17, YB-1 expression 0.27 and NOMO-1 viab 120*.
Screening O=c1oc(-c2cccc(Cl)c2)nc2c1cnn2-c1ccccc1 returned ROS inducer 4, PD-1 reverse act -1, MITF inh -7, YB-1 expression 0.22 and NOMO-1 viab 115*.
Screening COc1ccc(NC(=O)N(C)C[C@@H]2Oc3c(NS(=O)(=O)c4ccccc4)cccc3C(=O)N([C@H](C)CO)C[C@H]2C)cc1 returned ROS inducer -8, MITF inh -1, YB-1 expression 0.15 and NOMO-1 viab -1.
`C/C1=C/[C@H]2OC(=O)[C@@H](C)[C@@H]2[C@H](O)C/C(CO)=C\CC1` gave ROS inducer 60 and YB-1 expression 0.049.
